# IP6K1 inhibitor = inhibitors of human IP6K1. 0.81% of 140,000 active. IP6K1 kinase, ADP-Glo luminescence, 2 h; hits give low values. activity change, % (series mostly up to about 58 µM). AID 1645851. Q92551; in the data active means activity change below about -25%; further: on the % scale 0 is the no-effect control and ±100 the full control effect
#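 ADP-Glo luminescence measures ADP made by human IP6K1 during a 2 h RT reaction with ATP/IP6 (mix at 1.3 mM/130 uM); top library doses 57.5 and 19.1 uM final.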
# HEK293 viab = counter-screen for SNCA expression inhibitors: cell viability. HEK-293-SNCA-luc viability, GF-AFC fluorescence, 24 h. AID 1671193. 0.12% of 150,000 active. Potency, µM (highest dose often 57.1 µM), inactives show at the top dose activity change, negative = cytotoxicity, usual class: cytotoxic;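 further: potency means the concentration at half of the fitted maximal effect; 0% = DMSO-treated cells and -100% = medium-only wells without cells; nearly all actives have a fitted effect of over 30% in size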
#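 Cytotoxicity counterscreen: after 24 h compound treatment of genome-edited SNCA-luciferase HEK-293 cells, live-cell protease substrate GF-AFC read by fluorescence after 30 min; activity scaled between DMSO (0%) and medium-only (-100%), curves Hill-fitted.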
# GPT2 inh = inhibitors of human GPT2 alanine aminotransferase. Recombinant GPT2, coupled pyruvate oxidase/HRP Amplex Red fluorescence. Q8TD30. AID 1671188. 0.25% of 100,000 active. Potency, µM (doses to about 57.7 µM), inactives show at the highest dose activity change, negative = inhibition, most hits filed as inhibitors; further: potency means the concentration at half of the fitted maximal effect; on the % scale 0 is the no-effect control and ±100 the full control effect; nearly all actives have a fitted effect of over 60% in size
#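 Inhibition is scored from Amplex Red fluorescence generated when pyruvate oxidase and HRP act on pyruvate released by GPT2. Reactions contain 10ng/uL enzyme, 250uM a-KG and 2mM L-alanine and run 30 min at room temperature.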
# SNCA expr inhib = inhibitors of alpha-synuclein (SNCA) gene expression | HEK-293 SNCA-luciferase knock-in, luminescence, 24 h | Potency, µM (titrated, usually from 57.2 µM), inactives show top-dose activity change, negative = inhibition, usual class: inhibitors | 0.17% of 140,000 active;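 further: potency means the concentration at half of the fitted maximal effect; plate controls were DMSO cells for no effect and cell-free wells for full effect; nearly all actives have a fitted effect of over 45% in size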
# GPT2 inh cnf = confirmation of human GPT2 inhibitors; Potency, µM, usual class: inhibitors; GPT2 enzyme, coupled Amplex Red pyruvate fluorescence; shares compounds with GPT2 inh; 90% of 95 active
# Numbers without * were called inactive; i = inactive; ? = inconclusive; . = no result given; [ ] = another dose, or the depositor's remark. Compounds with a hit are over-represented: about 1.1% of the library has one in this group of screens. Unless noted, the call rests on the fitted dose curve; in most records, active means well fitted curve in the direction sought with a large enough effect; inconclusive means small, poorly fitted or top-dose-only effect, or another doubt; inactive means no such curve, though single readings can be large; an effect the other way counts as inactive or inconclusive.
SMILES,IP6K1 inhibitor,HEK293 viab,GPT2 inh,SNCA expr inhib,GPT2 inh cnf
CCN1CCC(N2CCC(Oc3ccccc3-c3nc(-c4ccncc4)no3)C2)CC1 (stereo unspecified),-23,14µM*,i,?,.
COCCNC(=O)c1ccc2nnc(Cc3ccco3)n2c1,1,4%[87.6 µM],i,3%[87.6 µM],.
O=C(Nc1noc2ccccc12)c1cccc(Cl)c1Cl,-4,7%,.,?,.
COc1ccc(Nc2cc(C(=O)NCc3cccnc3)c3c(c2)ncn3C)cc1,.,.,.,.,3.1*
Cc1ccccc1-c1ccc2ncnc(NCCN3CCOCC3)c2c1,.,-6%,.,-25%,.
